Test results: PubChem BioAssay (NCI)
This is part of a sample that, as a whole, favours compounds with a hit. Of some 83,000 tested, about 20% had one in any assay.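 Single-concentration screen, 48 h exposure, 96-well plates. Endpoint: percent growth. Below 10 = active.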 Calls of active or inactive are those of the source.

Test system: PC-3 prostate
Assay: NCI-60 one-dose screen, 48 h (100 = growth as untreated, 0 = no growth, -100 = all killed)
Conditions: 10 µM unless noted

SMILES | growth
CCc1ccc(OCc2ccccc2C(=O)Nc2ccc3nc(C)cc(N)c3c2)cc1 | -88.1% (active)
Nc1cccc(C(=O)Nc2ccc3c(O)c(N=Nc4ccc(N=Nc5ccc(S(=O)(=O)O)cc5)cc4)c(S(=O)(=O)O)cc3c2)c1 | 91.9% (inactive)
COc1cc(NCC(=O)Nc2cc(Nc3cccc(C(F)(F)F)c3)ncn2)c(Cl)c(OC)c1Cl | 82.2% (inactive)
CC1CCCN(CCCCCOc2ccc3oc4ccccc4c(=O)c3c2)C1 (configuration not stated) | 73.7% (inactive)
CCCn1c(N)c(C(N)=O)sc1=S | 96% (inactive)
CCOC(=O)c1sc(/N=C2\NC(=O)/C(=C/c3ccc(N4CCN(C)CC4)cc3)S2)nc1C | 102% (inactive)
CN(C)C1=NCCN1 | 80% (inactive)
CCOC(=O)c1ccc(Nc2ncnc3ccc(NC(=O)c4ccccc4)cc23)cc1 | 83.1% (inactive)
N#CC1C(c2ccc(Cl)cc2)=Nc2c(c(-c3ccccc3)nn2-c2ccccc2)C12C(=O)Nc1ccc(Cl)cc12 (configuration not stated) | 11.8% (inactive)
C#C[C@@]1(O)[C@@H](CO)O[C@@H](n2ccc3c(N)ncnc32)[C@@H]1O | -21.4% (active)
CN(C)CCCn1c2c(c3cc(-c4cccc(S(N)(=O)=O)c4)ccc3c1=O)C(=O)c1ccccc1-2 | 67.3% (inactive)
C=C1C(=O)O[C@H]2[C@H]1CC/C(COC(=O)/C=C/c1cccnc1)=C\CC[C@@]1(C)O[C@@H]21 | 57.5% (inactive)
C#C[C@@]1(O)[C@@H](CO)O[C@@H](n2cc(Cl)c3c(N)ncnc32)[C@@H]1O | -17.3% (active)
CCOc1ccc(C2N(c3cc(OC)c(OC)c(OC)c3)C(=O)C2(F)F)cc1 (configuration not stated) | 37.3% (inactive)
O=C1C(Cl)=C(NCCCN(CCCNC2=C(Cl)C(=O)c3ccccc3C2=O)C2=C(Cl)C(=O)c3ccccc3C2=O)C(=O)c2ccccc21 | 47% (inactive)
COc1ccc(-c2nc(C#N)c(NCC(c3ccc(Cl)cc3)N3CCCCC3)o2)cc1 (configuration not stated) | 75.3% (inactive)
Cc1nc2sc(C(=O)Nc3ccccc3)c(N)c2cc1C(C)O (configuration not stated) | 21.5% (inactive)
O=C1CCC23OC(c4ccccc4N12)C(O)C(O)C3O (configuration not stated) | 95.6% (inactive)
C=C1C(=O)O[C@H]2[C@H]1CC/C(COC(=O)CCCCC(=O)OC/C1=C/CC[C@@]3(C)O[C@H]3[C@H]3OC(=O)C(=C)[C@@H]3CC1)=C\CC[C@@]1(C)O[C@@H]21 | 68.6% (inactive)

SMILES | growth
CC[C@]12C=CCN3CC[C@@]4(c5cc(NC(=O)CCC(=O)O[C@H]6CC[C@H]7[C@@H]8CC[C@H]9CC(=O)CC[C@]9(C)[C@H]8CC[C@]67C)c(OC)cc5N(C)[C@H]4[C@@](O)(C(=O)OC)[C@@H]1OC(C)=O)[C@@H]32 | 47.7% (inactive)
N#CC(C#N)=C1NC(c2ccccc2)=C(c2ccccc2)C(c2ccccc2Cl)=C1C#N | 87.8% (inactive)
CCCCCCCCCCCCCC1=NCC[N+]1(CCO)Cc1ccccc1 (configuration not stated) | -88.4% (active)
Cc1cc(C)n(-c2nc(-c3cccs3)c(C#N)c(=O)[nH]2)n1 | 94.2% (inactive)
COc1ccc(C2C(c3ccccc3)C(=O)N2c2cc(OC)c(OC)c(OC)c2)cc1I (configuration not stated) | 22.2% (inactive)
CC(C)(C)c1ccc2oc(=O)n(SC(Cl)(Cl)Cl)c2c1 | 99.3% (inactive)
CCOC(=O)c1c(C)nc2c(c1N)/C(=C/c1ccccn1)C(=O)N2Cc1ccccc1 | 2.04% (active)
O=C(Nc1cccc(-c2cccc(F)c2)c1)C1CCN(Cc2cccc3cccnc23)CC1 | 51.1% (inactive)
COc1ccc(C(C)c2cc(OC)c(OC)c(OC)c2)cc1 (configuration not stated) | 24.5% (inactive)
Cc1ccc(SC2c3ccc(C)cc3Oc3nc(N)c(C#N)c(N)c32)cc1 (configuration not stated) | 80.6% (inactive)
COC(=O)/C=C/c1cc(OC)c2c(c1)[C@@H](C(=O)OC)[C@H](c1ccc(OC)c(OC)c1)O2 | 32.9% (inactive)
C#CCN(CCCOc1ccc(Cl)cc1Cl)CCCSC(=O)CCCCCN1/C(=C\C=C2/CCCC(/C=C/C3=[N+](CCCCCC(=O)[O-])c4ccccc4C3(C)C)=C2Cl)C(C)(C)c2ccccc21 | 20.9% (inactive)
O=C1NCc2ccc3c(-c4cccc(Cl)c4)c[nH]c3c21 | 17.2% (inactive)
O=C(/C(=C\c1c(-c2ccccc2)[nH]c2ccccc12)S(=O)(=O)c1ccccc1)c1ccccc1 | 16.6% (inactive)
N#Cc1c(-c2ccc(F)cc2)nc(N=Nc2c(O)[nH]c3ccccc23)nc1N1CCOCC1 | 64.1% (inactive)
CC(=O)OC[C@]12CC[C@@H](c3cn(Cc4ccc(Cn5cc([C@@H]6CC[C@]7(COC(C)=O)CC[C@]8(C)[C@H](CC[C@@H]9[C@@]%10(C)CC[C@H](OC(C)=O)C(C)(C)[C@@H]%10CC[C@]98C)[C@@H]67)nn5)cc4)nn3)[C@@H]1[C@H]1CC[C@@H]3[C@@]4(C)CC[C@H](OC(C)=O)C(C)(C)[C@@H]4CC[C@@]3(C)[C@]1(C)CC2 | 104% (inactive)
Cc1c(Br)cccc1NC(=O)c1sc2nc3c(cc2c1N)CN(Cc1ccccc1)CC3 | 31.8% (inactive)
COc1cccc(C(=O)OCCn2nc3c4c(cccc42)C(=O)c2ccccc2-3)c1O | 20.5% (inactive)
